Source: PubChem BioAssay (National Center for Advancing Translational Sciences (NCATS))
Hits are enriched below; roughly 1.4% of the tested compounds scored in any of these assays.
EPAC1 agonist = activates human EPAC1 exchange factor; O95398; Potency, µM (doses to about 154 µM), inactives show at the top dose activation, most hits filed as activators; 360,000 compounds, 0.073% hits; EPAC1 agonist qHTS, biochemical assay; response scale: 100% = response to 6.5 mM cAMP; note: nearly all actives have a fitted effect of over 60% in size
Target sequence (O95398 whole entry, looked up): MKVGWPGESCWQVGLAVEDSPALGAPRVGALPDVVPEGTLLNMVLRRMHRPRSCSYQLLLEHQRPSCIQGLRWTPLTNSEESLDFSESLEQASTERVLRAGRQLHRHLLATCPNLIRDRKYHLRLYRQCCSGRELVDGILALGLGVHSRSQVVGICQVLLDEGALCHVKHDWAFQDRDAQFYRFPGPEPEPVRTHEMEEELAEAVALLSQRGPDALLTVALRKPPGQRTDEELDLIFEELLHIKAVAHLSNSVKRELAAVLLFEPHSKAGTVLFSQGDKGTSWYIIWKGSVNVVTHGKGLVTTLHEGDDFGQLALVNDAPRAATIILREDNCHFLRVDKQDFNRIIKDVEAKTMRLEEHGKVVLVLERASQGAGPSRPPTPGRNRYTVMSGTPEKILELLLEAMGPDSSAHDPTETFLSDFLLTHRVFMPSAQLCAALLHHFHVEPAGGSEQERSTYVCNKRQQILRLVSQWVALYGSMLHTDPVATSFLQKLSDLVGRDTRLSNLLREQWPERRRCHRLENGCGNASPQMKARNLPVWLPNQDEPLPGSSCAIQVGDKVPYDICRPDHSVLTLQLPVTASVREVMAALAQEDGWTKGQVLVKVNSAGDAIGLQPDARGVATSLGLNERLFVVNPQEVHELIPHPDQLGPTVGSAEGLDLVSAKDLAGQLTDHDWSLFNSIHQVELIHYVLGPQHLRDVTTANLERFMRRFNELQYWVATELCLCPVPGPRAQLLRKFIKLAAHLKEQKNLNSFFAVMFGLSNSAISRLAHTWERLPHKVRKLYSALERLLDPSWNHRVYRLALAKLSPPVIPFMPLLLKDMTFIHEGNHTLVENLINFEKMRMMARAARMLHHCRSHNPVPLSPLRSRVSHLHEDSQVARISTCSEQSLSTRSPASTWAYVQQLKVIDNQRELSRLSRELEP
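Normalized to 6.5 mM cAMP, activity reflects EPAC1-catalysed release of BODIPY-GDP from Rap1B, followed kinetically over 30 min at 480 nm excitation, 540 nm emission. Reaction contained 100 nM EPAC1, 250 nM Rap1B-BODIPY-GDP, 50 uM GDP.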
EPAC2 ag = EPAC2 (human) agonism. EPAC2 activation, biochemical qHTS; response scale: 100% = 6.5 mM cAMP response. Potency, µM (top dose mostly 154 µM), for inactives: at the highest dose activation, most hits filed as activators. 360,000 compounds, 0.079% hits. AID 720711; note: nearly all actives have a fitted effect of over 50% in size
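Each well held 100 nM EPAC2, 250 nM RAP1B-BODIPY-GDP and 50 uM GDP. Fluorescence, read at 5-min intervals to 30 min, was referenced to a 6.5 mM cAMP positive control.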
EPAC2 antag = EPAC2 (human) antagonism. EPAC2 GEF exchange of Rap1B-BODIPY-GDP, fluorescence. Potency, µM (top dose mostly 114 µM), for inactives: top-dose activity, negative = inhibition, hits mostly inhibitors. 360,000 compounds, 0.18% hits. AID 720708; note: % is set by controls: 0 for no effect and ±100 for the full control effect; nearly all actives have a fitted effect of over 45% in size
BRCA1 expr act = activators of BRCA1 expression; Potency, µM (doses to about 46.1 µM), inactives show at the top dose activation, usual class: activators; MCF7-BRCA1-FFLuc reporter, luminescence, 48 h; response scale: scaled: vehicle 0%, 10 µM genistein 100%; AID 624202; 380,000 compounds, 1.1% hits; note: nearly all actives have a fitted effect of over 80% in size
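48 h compound treatment of MCF7-BRCA1-FFLuc cells (phenol-red free MEM, 37 °C), then 15 min with luciferase substrate and luminescence imaging.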
EPAC1 antagonist = blocks human EPAC1 exchange factor; O95398; EPAC1 GEF assay, Rap1b-BODIPY-GDP exchange fluorescence; Potency, µM (highest dose often 115 µM), without a hit: top-dose activity change, negative = inhibition, most hits filed as inhibitors; 360,000 compounds, 0.14% hits;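 note: plate controls were vehicle for no effect and positive control for full effect; nearly all actives have a fitted effect of over 50% in size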
USP1 inh = blocks the human USP1/UAF1 deubiquitinase complex | O94782 | recombinant USP1/UAF1, Ub-Rhodamine cleavage fluorescence | Potency, µM (doses to about 57.1 µM), without a hit: at the highest dose activity change, negative = inhibition, hits mostly inhibitors | 390,000 compounds, 0.23% hits | AID 743255; note: % is set by controls: 0 for no effect and ±100 for the full control effect; nearly all actives have a fitted effect of over 60% in size
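High-throughput fluorogenic screen: 1nM USP1/UAF1 complex, Ub-Rho substrate 150nM final, 50mM HEPES pH 7.8 with 0.5mM EDTA, 0.1 mg/ml BSA, 1mM TCEP and 0.01% Tween-20.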
The depositor's hits bear a star; i = inactive; ? = inconclusive; · = not tested or not shown; [ ] = another dose, or the depositor's remark. Calls come from the whole dose curve; as a rule, active = well fitted curve in the direction sought with a large enough effect; inconclusive = small, poorly fitted or top-dose-only effect, or another doubt; inactive = no such curve, though single readings can be large; an effect the other way counts as inactive or inconclusive. Potency is the fitted concentration of half-maximal effect.

SMILES	EPAC1 agonist	EPAC2 ag	EPAC2 antag	BRCA1 expr act	EPAC1 antagonist	USP1 inh
O=C(Cn1cnc2ccccc2c1=O)c1ccc(Cl)cc1	3%	5%	2%	8.9µM*	-15%	-21%
Cc1ccc(C(=O)N2CCc3ccccc32)cc1	8%	8%	-3%	11µM*	0%	?
CCCCNC(=O)N(C)c1nc2ccccc2s1	-3%	7%	-1%	4.5µM*	-8%	-2%
COc1ccc(OCc2cc(C(=O)N[C@H]3CCCCNC3=O)no2)c(Cl)c1	-3%	12%	6%	77%	11%	-6%
CSc1nc(-c2ccco2)nn1C(=O)Cc1ccccc1	4%	9%	2%	6%	0%	8%
O=C(CCC(=O)c1ccc[nH]1)c1ccc(Cl)cc1	-6%	6%	12%	7.1µM*	18%	-10%
CN(C)c1ccc(/C=C2\C=Cc3cc(N)ccc32)cc1	·	·	·	22%	·	·
Cc1ccc(C)c(OCc2cc(C(=O)N3CC[C@@H]4CCCC[C@H]4C3)no2)c1	15%	4%	-14%	?	-10%	-13%
COc1cc(/C=N/n2cnnc2)ccc1OCc1ccccc1	0%	8%	4%	84%	3%	-23%
CCOC(=O)c1c(C)oc2nc(C)nc(NCCc3ccc(OC)c(OC)c3)c12	·	·	·	·	·	-18%
COc1ccc(Cl)cc1-c1nc(-c2ccc(NC(=O)c3ccncc3)cc2)no1	-3%	6%	18%	-16%	13%	-19%
CCOc1ccccc1CNn1cnnc1SCC(=O)NC(C)(C)C	4%	6%	-9%	-7%	2%	-16%
CCOC(=O)C1CCCN(C(=O)CC(C)c2ccccc2)C1 (stereo not given)	9%	8%	1%	13µM*	5%	6%
Cc1nn(-c2ccccc2)c(Cl)c1/C=C1\SC(=S)NC1=O	1%	-1%	?	-5%	?	-17%
C/C(=N/NC(=O)c1cccs1)c1ccco1	3%	-5%	6%	13µM*	-14%	-12%
CCOC(=O)/C=C(\C)Sc1cc(O)c2ccccc2c1O	-2%	7%	45µM*	-82%	?	7.9µM*
CCOC(=O)C1(C)CCCCN1C(=O)c1cccc(Cl)c1 (stereo not given)	-26%	-2%	2%	7%	-27%	·
O=C(O)C=C1CCN(c2ncc(C(F)(F)F)cc2Cl)CC1	4%	-4%	-5%	11µM*	-3%	-1%
Cc1ccc(Cn2c(=N)c(S(=O)(=O)c3ccc(Br)cc3)cc3c(=O)n4ccccc4nc32)cc1	14%	-4%	-7%	-7%	8%	-5%
Cc1ccnc(NC(=O)c2ccc(Cl)c(S(=O)(=O)N3CCCC3)c2)c1	-3%	7%	-3%	7.1µM*	3%	-15%
O=C(COc1ncnc2cc(Cl)ccc12)c1ccc2c(c1)OCCO2	3%	1%	-1%	1.8µM*	-1%	-5%
O=C(CSc1nc2ccccc2o1)NCc1ccc2c(c1)OCO2	-9%	5%	22µM*	109%	12%	-22%
CN(C)/C=C1\C(=O)N(c2ccc(Cl)cc2)CS1(=O)=O	0%	2%	2%	7.9µM*	0%	-4%
CCN(CC)CCCN1C=C2C(=O)C(C)(OC(=O)CCC(=O)OC)C(=O)C(Br)=C2C=C1c1ccc(OC)cc1 (stereo not given)	-17%	11%	9%	-2%	-22%	?
COc1ccc(CCNC(=O)[C@H](C)NC(=O)N2CCn3c2nc2ccccc23)cc1OC	-8%	2%	2%	0%	3%	-16%
SMILES	EPAC1 agonist	EPAC2 ag	EPAC2 antag	BRCA1 expr act	EPAC1 antagonist	USP1 inh
Cc1occc1C(=O)NCCCc1ccccc1	-13%	174%[15.6 µM]	-14%	13µM*	3%	-18%
Cc1ccc2oc(=O)n(Cc3ccc(OC(C)C)cc3)c2c1	-13%	8%	?	-12%	-9%	-20%
Cc1cnc(NC(=O)c2sc(Nc3ccccc3)nc2N)o1	7%	10%	12%	13µM*	-15%	-7%
CS(=O)(=O)Nc1ccc(C2=NN(S(C)(=O)=O)C(c3ccc4c(c3)OCO4)C2)cc1 (stereo not given)	13%	10%	-1%	4.5µM*	-5%	-10%
CC(CNC(=O)C1CCN(S(=O)(=O)c2ccc3c(ccn3C)c2)CC1)c1ccccc1 (stereo not given)	·	·	·	·	·	-5%
COc1cccc(NC(=O)CSc2ccccn2)c1	0%	-1%	17%	10µM*	7%	-18%
CC1(C)CC(=O)c2c(O)cc(OCc3ccc(Br)cc3)cc2O1	7%	1%	8%	3.5µM*	5%	-18%
Cc1nnc(SCc2ccccc2)nc1-c1ccccc1	7%	13%	-2%	11µM*	-2%	-25%
COc1ccc(NC(=O)c2cc(-c3cccs3)on2)cc1	8%	10%	3%	4.5µM*	-29%	-2%
CC(C)(C)c1cc(NC(=O)c2cccnc2)no1	3%	9%	0%	7.1µM*	-6%	-7%
COc1cc(/C=N/N=C2/NC(=O)C(CC(=O)O)S2)ccc1OCc1cccc(Cl)c1 (stereo not given)	2%	4%	-18%	11µM*	19%	-25%
C[C@H](NC(=O)c1nc[nH]c1C(=O)NC[C@@H](C)O)c1ccccc1	7%	-1%	-2%	14%	-3%	4%
CC1CN(S(=O)(=O)c2cccc(C(=O)N=c3sccn3C)c2)CC(C)O1 (stereo not given)	0%	9%	-5%	-21%	-11%	-1%
O=C(c1ccc(NC2=NC3CS(=O)(=O)CC3S2)cc1)N(CCO)Cc1ccccc1 (stereo not given)	-9%	-1%	-5%	-13%	25%	-11%
COC(=O)c1cccc(NC(=O)CN2CCc3ccccc3C2)c1	13%	9%	-12%	18%	11%	-24%
NC(=S)N=Nc1c(O)[nH]c2ccc(F)cc12	-5%	-10%	-1%	-5%	-7%	-19%
CCN1CCN(C2=CC3=CC(=C(C#N)C#N)CCC3CC2)CC1 (stereo not given)	50µM*	25µM*	434%	-25%	455%	28µM*
Cc1nc2ccccc2c(=O)n1/N=C/c1ccccc1Cl	-1%	17%	-4%	10µM*	-20%	-25%
CCn1c(=O)c(C(=O)Nc2ccccc2S(N)(=O)=O)c(O)c2ccccc21	11%	20%	-4%	-18%	56µM*	0%
COc1cc(/C=N/Nc2ccc(Cl)c(C(=O)O)c2)ccc1OC(=O)c1ccco1	-13%	-6%	-1%	0%	?	-6%
